# In PubChem BioAssay (NCI):
# The panel holds about 83,000 compounds, 20% with a hit somewhere; the sample as a whole holds those more often.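 Note: values are percent growth. 100 is the growth of untreated cells, values between 100 and 0 indicate rising inhibition; between -100 and 0 indicates cell death.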 Unmarked numbers belong to inactive results. Calls of active or inactive are those of the source. Rule for the calls: active = growth percent below 10; inactive = the rest.
# Test system: MDA-MB-468 breast
# Assay: NCI-60 one-dose screen, 48 h (100 = growth as untreated, 0 = no growth, -100 = all killed)
# Conditions: 10 µM unless noted
row,SMILES,growth
1,O=C1C=C(O)c2ccccc2C1=O.[Ag],99%
2,Cc1ccc(NCc2cn(-c3ccc(C(=O)O)cc3)nc2-c2ccc(C(=O)O)cc2)cc1,120%
3,c1csc(-c2nc(-c3cc4ccccc4c(N4CCOCC4)n3)cs2)c1,5.77% (active)
4,CC[C@]1(O)C[C@@H]2CN(Cc3c([nH]c4ccccc34)[C@@](C(=O)OC)(c3cc4c(cc3OC)N(C)[C@H]3[C@@](O)(C(=O)OC)[C@H](OC(C)=O)[C@]5(CC)[C@@H]6C[C@@H]6CN6CC[C@]43[C@@H]65)C2)C1,8.25% (active)
5,COc1ccc(C(=O)c2c(N)c(C#N)cn2-c2ccccc2OC)cc1,31%
6,CC(C)NS(=O)(=O)c1cccc(-c2ccc3c4c(n(CCCN(C)C)c(=O)c3c2)-c2ccccc2C4=O)c1,99.3%
7,O=[N+]([O-])c1ccc2nc(N/N=C/c3ccc(O)cc3)sc2c1,64.2%
8,Cc1ccc2[nH]c(-c3ccc(S(C)(=O)=O)cc3)c(/C=N/N=C(N)N)c2c1,81.1%
9,COC(=O)c1c2c(n3ccccc13)C(=O)c1ccccc1C2=O,95.7%
10,O=C(NCCNC(=O)c1ccc(F)cc1)Nc1ccc(-n2cc(-c3ccncc3)c(-c3ccc(Cl)c(O)c3)n2)cc1,-35.9% (active)
11,O=C(NC[C@H](O)CN1CCc2ccccc2C1)c1cc(NC2COC2)ncn1,115%
12,COc1cc(CNCCCCCCN2C(=O)c3cccc4cccc(c34)C2=O)ccc1O,47.2%
13,CC(=O)N(C)N=Nc1ccc(C)cc1,104%
